NadD inh: blocks S. aureus nicotinate mononucleotide adenylyltransferase; inhibition, % at 20 µM; actives 0.78% (n = 360,000); purified NadD enzyme, colorimetric absorbance read-out; AID 602399; in the data active = inhibition above about 26%
bovine MsrA act: activators of bovine methionine sulfoxide reductase A; purified bovine MsrA, absorbance read-out; actives 0.3% (n = 360,000); AID 602163; activation, % at 10.6 µM; in the data active = activation above about 7.5%;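 also: 0% = vehicle and 100% = reference activator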
DAGLB inh: diacylglycerol lipase beta (human) inhibition; actives 0.059% (n = 340,000); AID 504411; HEK293T DAGLB membrane lysate, EnzChek fluorogenic substrate; Q8NCG7; inhibition, % at 5.17 µM; in the data active = inhibition above about 34%;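 also: 0% = enzyme with vehicle and 100% = wells lacking enzyme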
rCAG RNA binder: r(CAG) repeat RNA binding | actives 1.3% (n = 370,000) | inhibition, % at 3 µM | AID 651821 | TO-PRO-1 dye displacement fluorescence;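 active = inhibition above the plate cutoff, the mean of all test compounds on that plate plus 3 SD, cut at about 35% in these data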;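 also: 0% = DMSO alone and 100% = 100 µM mitoxantrone as full dye displacement; higher means more dye released from RNA so lower well fluorescence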
Pemphigus Ab inh: human desmoglein-3 autoantibody binding inhibition; AID 588358; binding (percent of control), % at 10 µM; DSG3-coupled beads, scFv-anti-DSG3-GFP binding, flow cytometry; active compounds read low; actives 0.48% (n = 310,000);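 active = binding more than 3 SD below its plate's average and above zero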;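 also: hits lower antibody fragment binding to DSG3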
Target sequence (P32926 whole entry, looked up, the tested form may be a part): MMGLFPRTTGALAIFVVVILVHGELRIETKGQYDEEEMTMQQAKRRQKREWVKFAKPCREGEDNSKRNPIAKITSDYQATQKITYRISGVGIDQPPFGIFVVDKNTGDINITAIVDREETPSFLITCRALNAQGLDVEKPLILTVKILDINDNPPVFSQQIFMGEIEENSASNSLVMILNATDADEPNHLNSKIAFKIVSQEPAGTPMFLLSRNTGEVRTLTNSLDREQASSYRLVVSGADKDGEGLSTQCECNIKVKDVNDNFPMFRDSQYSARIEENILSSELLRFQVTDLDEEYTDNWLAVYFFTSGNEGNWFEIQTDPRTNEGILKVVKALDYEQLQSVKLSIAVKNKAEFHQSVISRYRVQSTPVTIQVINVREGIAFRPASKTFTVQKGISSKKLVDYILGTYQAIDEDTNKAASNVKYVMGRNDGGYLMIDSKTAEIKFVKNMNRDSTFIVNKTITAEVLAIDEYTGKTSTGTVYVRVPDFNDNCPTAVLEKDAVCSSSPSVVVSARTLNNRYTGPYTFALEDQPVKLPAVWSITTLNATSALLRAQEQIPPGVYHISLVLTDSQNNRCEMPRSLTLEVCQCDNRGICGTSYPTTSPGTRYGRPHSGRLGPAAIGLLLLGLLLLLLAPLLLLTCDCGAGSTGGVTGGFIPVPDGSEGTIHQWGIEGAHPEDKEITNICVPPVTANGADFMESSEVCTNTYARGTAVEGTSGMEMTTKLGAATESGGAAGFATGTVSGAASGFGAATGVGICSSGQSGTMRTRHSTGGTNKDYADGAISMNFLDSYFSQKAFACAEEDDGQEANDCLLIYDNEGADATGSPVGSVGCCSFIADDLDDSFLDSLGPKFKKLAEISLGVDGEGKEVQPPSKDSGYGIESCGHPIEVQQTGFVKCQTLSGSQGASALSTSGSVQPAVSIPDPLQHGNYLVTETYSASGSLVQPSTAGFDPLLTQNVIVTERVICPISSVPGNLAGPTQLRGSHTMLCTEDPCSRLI
MsrA inhibitor: inhibitors of bovine MsrA; purified bovine MsrA, absorbance read-out; inhibition, % at 15.5 µM; actives 0.75% (n = 360,000); in the data active = inhibition above about 4.5%;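 also: 0% = vehicle wells with enzyme and 100% = reference inhibitor wells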
rCAG binder conf: r(CAG) RNA repeat binding, confirmation; actives 70% (n = 4,300); shares compounds with rCAG RNA binder; inhibition, % at 3 µM; TO-PRO-1 dye displacement fluorescence;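 active = inhibition above a per-plate cutoff, the mean inhibition of sample wells plus 3 SD, cut at about 35% in these data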;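 also: loss of TO-PRO-1 fluorescence as compound displaces dye from 1x1 AA loop RNA; 0% = DMSO only wells and 100% = 100 µM mitoxantrone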
DNA CAG counter: counter-screen for rCAG RNA binders: DNA CAG dye complex inhibitors; shares compounds with rCAG RNA binder; d(CAG) DNA oligo TO-PRO-1 dye displacement, fluorescence; inhibition, % at 3 µM; actives 94% (n = 4,300); AID 652068;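 active = inhibition above its plate's cutoff, the mean test-well inhibition plus 3 SD, cut at about 4.8% in these data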;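 also: 0% = DNA dye mix with DMSO and 100% = 100 µM mitoxantrone; hits displace the dye from DNA and so lower well fluorescence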
dCAG dye DR: DNA CAG dye complex inhibition, dose response counter-screen; shares compounds with rCAG RNA binder; DNA CAG/GTC duplex TO-PRO-1 dye displacement fluorescence; IC50, µM; actives 20% (n = 250); AID 686960; in the data active = IC50 below about 10 µM
Numbers without * were called inactive; ! = not confirmed by another sample. In the library only some 3.2% were active in any assay of this set; here they are far more common.

COc1ccc(S[C@]2(C(=O)NC3CC3)CC(=O)N[C@@H]2c2ccc(OC)cc2)cc1 was read as rCAG RNA binder 1.8.
Screening O=C(Nc1cc(Cl)ccc1O)c1cc(-c2ccco2)on1 returned NadD inh 9.6, bovine MsrA act -2.3, DAGLB inh -1.4, rCAG RNA binder 45.6*, Pemphigus Ab inh 98.8, MsrA inhibitor 0.2, rCAG binder conf 17.8 and DNA CAG counter 11.9*.
Screening CN1C(=O)NC(c2ccccc2)C2=C1CN(c1cccc(C(F)(F)F)c1)C2=O (stereo unspecified) returned NadD inh -2.7, bovine MsrA act -7.3, DAGLB inh 0.0, rCAG RNA binder 48.7*, Pemphigus Ab inh 102.2, MsrA inhibitor 0.5, rCAG binder conf 2.9 and DNA CAG counter -0.1.
For CC(C)(C)OC(=O)NCCCCCc1cn([C@@H](CO)C(=O)NCCCCCCCCCCC(=O)N2CCN(C(=O)OC(C)(C)C)CC2)nn1 the results were NadD inh -2.7, bovine MsrA act 1.7, DAGLB inh -1.3, rCAG RNA binder 7.6, Pemphigus Ab inh 104.6 and MsrA inhibitor 0.1.
Cc1ccc(-c2csc(NC(=O)/C=C/c3ccco3)c2C(=O)O)cc1 was read as NadD inh -0.2, bovine MsrA act -5.3, DAGLB inh 12.7, rCAG RNA binder 57.5*, Pemphigus Ab inh 93.7, MsrA inhibitor 4.5, rCAG binder conf 35.9* and DNA CAG counter 9.6*.
Screening N#Cc1c(-c2c(Cl)cccc2Cl)noc1/C=C/Nc1ccc(C(=O)O)cc1 returned NadD inh 8.5, bovine MsrA act -12.6, DAGLB inh 9.1, rCAG RNA binder 43.7*, Pemphigus Ab inh 109.1, MsrA inhibitor 3.0, rCAG binder conf 43.5* and DNA CAG counter 10.3*.
For Cc1cccc(C(=O)Nc2nnc(S(=O)(=O)N(C)Cc3ccco3)s2)c1 the results were NadD inh -9.8, bovine MsrA act -5.0, DAGLB inh 2.3, rCAG RNA binder 36.5*, Pemphigus Ab inh 102.7, MsrA inhibitor 3.0, rCAG binder conf 37.4* and DNA CAG counter 13.5*.
Screening Cc1ccc(S(=O)(=O)/N=C2/NC(=O)/C(=C/c3ccccc3)S2)cc1 returned NadD inh 14.4, bovine MsrA act -3.8, DAGLB inh 16.9, rCAG RNA binder 83.8*, Pemphigus Ab inh 99.8, MsrA inhibitor 4.6*, rCAG binder conf 70.7*, DNA CAG counter 29.7* and dCAG dye DR 4.89*.
CC(=C\c1ccccc1)/C=C1/SC(=S)N(CCCC(=O)O)C1=O was read as NadD inh 4.7, bovine MsrA act -2.2, DAGLB inh 11.2, rCAG RNA binder 37.2*, Pemphigus Ab inh 104.6, MsrA inhibitor 1.2, rCAG binder conf 48.8* and DNA CAG counter 14.5*.
CCOC(=O)C(C)Sc1nc2c(c(-c3cccs3)c1C#N)CCC2 (stereo unspecified) was read as NadD inh -0.9, bovine MsrA act -0.5, DAGLB inh -12.5, rCAG RNA binder 4.4, Pemphigus Ab inh 83.4 and MsrA inhibitor -0.6.
For CCOC(=O)[C@]12CCCCC/C=C\1N(Cc1ccc(OC)cc1)C(=O)[C@H]2CC(=O)NCCC(C)C the results were rCAG RNA binder -1.3.
For COc1ccc([C@@H]2CC=C(C(=O)O)[C@H](c3ccccc3)N2S(=O)(=O)c2ccc(C)cc2)cc1OC the results were NadD inh -0.2, bovine MsrA act -5.5, DAGLB inh 4.0, rCAG RNA binder 23.0, Pemphigus Ab inh 122.5 and MsrA inhibitor 0.3.
For COc1ccc(-n2c(=S)[nH]c3cc(C(=O)Nc4ccc(C)c(F)c4)ccc3c2=O)c(OC)c1 the results were NadD inh 9.9, bovine MsrA act -3.4, DAGLB inh 6.3, rCAG RNA binder 33.1 and MsrA inhibitor 2.9.
`Cc1ccc(NC(=S)N(Cc2ccco2)C2CCN(C(C)C)CC2)cc1` gave NadD inh -6.3, bovine MsrA act -3.2, DAGLB inh -0.4, rCAG RNA binder 37.1*, Pemphigus Ab inh 101.3, MsrA inhibitor 2.5, rCAG binder conf 0.3 and DNA CAG counter 1.2.
For CC(C)(C)OC(=O)[C@H](Cc1ccccc1)NCC(=O)OCc1ccc(C(=O)NCc2ccccc2)cc1 the results were rCAG RNA binder 1.4.
For C[C@@H]1C[C@@H]2O[C@H]2CCCCC(=O)Cc2cc(O)cc(O)c2C(=O)O1 the results were rCAG RNA binder 2.8.
Screening Cc1[nH]c2ccc(C(=O)NCCCN3CCCC3)cc2c1C returned NadD inh 3.7, bovine MsrA act -3.9, DAGLB inh -0.1, rCAG RNA binder -0.3 and MsrA inhibitor 0.1.
For C=Cc1c(C)c2cc3[nH]c(cc4nc(cc5nc(cc1[nH]2)C(C)=C5CCC(=O)O)C(CCC(=O)O)=C4C)c(C)c3C=C the results were NadD inh 5.6, bovine MsrA act -2.3, DAGLB inh 3.9, rCAG RNA binder 90.3*, Pemphigus Ab inh 25.2*!, MsrA inhibitor 2.8, rCAG binder conf 87.1* and DNA CAG counter 57.1*.
For O=C(NCc1ccccc1)c1ccc2c(=O)[nH]c3c(C(=O)NCC4CCCO4)sc(=S)n3c2c1 (stereo unspecified) the results were NadD inh 9.9, bovine MsrA act -12.5, DAGLB inh 5.9, rCAG RNA binder 50.4*, Pemphigus Ab inh 117.2, MsrA inhibitor 0.8, rCAG binder conf 90.9* and DNA CAG counter 65.7*.
`COC(=O)c1cc(-c2cccc(C#N)c2)c(=O)n2c1CCC2` gave rCAG RNA binder 1.3.
For COc1ccc(NS(=O)(=O)c2ccc(NS(=O)(=O)c3ccc(SC)cc3)cc2)c(OC)c1 the results were NadD inh -3.8, bovine MsrA act -13.3, DAGLB inh 2.9, rCAG RNA binder 37.7*, Pemphigus Ab inh 101.6, MsrA inhibitor 0.0, rCAG binder conf 42.9* and DNA CAG counter 12.6*.
`CC(=NNc1nc2ccccc2s1)c1ccncn1` gave NadD inh 1.6, bovine MsrA act -10.8, DAGLB inh 0.9, rCAG RNA binder 1.9 and MsrA inhibitor 3.3.
Screening O=c1c2cc3cccnc3nc2ncn1CCc1c[nH]c2ccccc12 returned rCAG RNA binder 10.7.
For C[C@@H]1CN([C@@H](C)CO)S(=O)(=O)c2ccc(Br)cc2O[C@@H]1CN(C)Cc1ccc2c(c1)OCO2 the results were rCAG RNA binder 4.1 and MsrA inhibitor 0.1.
`O=C(CN1c2ccccc2Sc2ccccc21)NNC(=S)Nc1ccc(Cl)cc1` gave NadD inh 14.2, bovine MsrA act -1.1, DAGLB inh 7.2, rCAG RNA binder 61.7*, Pemphigus Ab inh 103.3, MsrA inhibitor -0.4, rCAG binder conf 64.6*, DNA CAG counter 30.8* and dCAG dye DR inactive.

Screening data as filed in PubChem.
